# mHTT CaM bind: mHTT-calmodulin interaction abrogation; inhibition, % at 15 µM; P42858; AlphaScreen His-mHTT/GST-CaM binding, luminescence; 190,000 compounds, 3.6% hits;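 further: 0% = both proteins with DMSO and 100% = one protein alone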
# Pf apPOL inh: Pf-apPOL DNA polymerase inhibition; Recombinant Pf-apPOL, molecular beacon fluorescence, 1.5 h; inhibition, % at 10 µM; 210,000 compounds, 0.25% hits
# An asterisk follows results filed as active; / = no result given. This is a sample that favours compounds with a hit; in the whole collection about 3.6% have one here. No stated cut-off is given here; in the data, active means inhibition above about 50%; inactive means the rest.
SMILES,mHTT CaM bind,Pf apPOL inh
CN(C)CC1C(=O)N(c2ccccc2)N(c2ccccc2)C1=O,72*,-6
COc1ccc(OC)c(CNC(=O)C2CCCN(c3cnn(C)c(=O)c3)C2)c1 (stereo not drawn),3,-4
COc1ccc(-c2nc3ccc(C)cn3c2NC(=O)C2CCCCC2)cc1,40,0
Cc1ccc2[nH]cc(CCN3CC(C(=O)Nc4ccc5c(c4)OCO5)CC3=O)c2c1 (stereo not drawn),35,0
O=C(CN(Cc1ccccc1Cl)S(=O)(=O)c1ccc(Cl)cc1)NCc1cccnc1,14,-4
CCc1nc(-c2cccnc2N2CCCC(C(=O)N(C)Cc3ccco3)C2)no1 (stereo not drawn),11,-4
COc1cccc(OC)c1OCC(O)CN1CCN(c2ccccc2F)CC1 (stereo not drawn),5,-4
CC1(C(=O)NCc2cccc(F)c2)CCCN(S(=O)(=O)c2ccc(F)cc2)C1 (stereo not drawn),5,0
COc1ccc(NC(=O)/C(=C2\Nc3ccc([N+](=O)[O-])cc3N2)[N+](=O)[O-])cc1,8,-2
O=C1CCN(C2CC(=O)N(c3ccc(Cl)cc3)C2=O)C2CCCCC12 (stereo not drawn),5,-2
CC1(C)CC(=O)C2=C(C1)N(c1sc3c(c1C#N)CCCC3)C(N)=C(C#N)C2c1cccnc1 (stereo not drawn),18,-1
Cn1cnc([N+](=O)[O-])c1C(=O)O,-7,/
COc1ccc(/C=C2\C(=O)Nc3ccc(Br)cc32)cc1,48,-3
CCC1CN(C(=O)Nc2ccccc2OC)c2cc(C)ccc2O1 (stereo not drawn),-3,0
COc1cc(/C=C2\C(=O)NN(c3ccc(I)cc3)C2=O)cc(OC)c1O,61*,-3
CCN1c2cc(C)ccc2-n2cccc2C12CCN(C(=O)c1ccc(OC)cc1)CC2,94*,-3
CCC(=O)N(C)CC(=O)N1N=C(c2cccs2)CC1c1ccccc1 (stereo not drawn),7,-6
CC(=O)Nc1cccc(N=Cc2cc(Cc3ccccc3Cl)cc([N+](=O)[O-])c2O)c1,98*,-3
O=C1C2=C(Nc3ccccc3SC2c2ccccc2[N+](=O)[O-])c2ccccc21 (stereo not drawn),53*,3
CC(=O)N1CCc2[nH]c3ccc(C(=O)N4CCN(C(C)C)CC4)cc3c2C1,14,-3
CCCCOc1ccc(CN2CCOCC2)cc1,0,-8
O=C(Nc1nc(-c2ccco2)cs1)c1ccc(-n2cccn2)nn1,56*,30
c1ccc(-n2ncc3c2CCc2c-3[nH]c3ccccc23)cc1,33,-1
Oc1c(C(Nc2cccc(Cl)c2)c2ccncc2)ccc2cccnc12 (stereo not drawn),100*,-10
O=C(NCC1CCCO1)c1ccc(-c2cncnc2)nc1 (stereo not drawn),-8,2
SMILES,mHTT CaM bind,Pf apPOL inh
O=C1C2C(c3ccccc3)CC=CC2[C@H](c2cccc(Br)c2)N1Cc1ccccc1 (stereo partly drawn),100*,-1
C=C(C)CNC(=O)c1sc2cccc(C)c2c1Cl,-14,0
COc1ccc([N+](=O)[O-])cn1,/,-1
COc1cc2c(cc1OC)C(COc1ccccc1OC)N(C(C)=O)CC2 (stereo not drawn),-7,0
O=C(NCc1ccc(F)cc1F)c1ccc(OCC(=O)C2CC2)cc1,-14,-9
Cc1cccc(CN2C(=O)CCc3c(C)nc(C)nc32)c1,23,51*
COCCCN1C(=S)NC2c3cc([N+](=O)[O-])ccc3OC1(C)C2C (stereo not drawn),0,-4
CCCN1C(=O)C(C)(C)COc2cc(NS(=O)(=O)c3cc(C)c(C)cc3OC)ccc21,31,-4
CCC(C(=O)Nc1ncc(S(=O)(=O)c2ccc([N+](=O)[O-])cc2)s1)c1ccccc1 (stereo not drawn),61*,-2
Cc1cc(C)c2[nH]c3c(c2c1)CC(NC(=O)C1CCCO1)CC3 (stereo not drawn),54*,-3
COc1ccc2c(c1)CN(Cc1ccc(Cl)cc1)CO2,12,-9
Cn1cccc1C1CC(c2ccc(F)cc2)=NN1C(=O)CN1CCCCC1 (stereo not drawn),70*,-4
CCOc1cccc(CN2CCCC2c2cc(C)on2)c1O (stereo not drawn),8,1
O=C(CN1CCc2ccccc2C1C(=O)N1CCCC1)N1CCN(C2CCCCC2)CC1 (stereo not drawn),9,0
Cc1cccc(Nc2ccc(N3CCN(C(=O)c4cccs4)CC3)nn2)n1,-14,-9
COc1cc(C2C(C#N)=C(N)Oc3c2c(C)nn3-c2cccc(Cl)c2)cc(OC)c1O (stereo not drawn),64*,-2
Cc1ccc(C(=O)N2CCCCC2C)c(C2CCNCC2)n1 (stereo not drawn),-5,-4
c1ccc2[nH]c(SCCN3CCCCC3)nc2c1,2,-3
C=CCNC(=O)c1c[nH]c2ccc(S(=O)(=O)N(C)c3ccc(Br)cc3)cc2c1=O,55*,-6
COc1ccc(OCC2CN(C(=O)c3ccc(C)cc3)CCO2)cc1 (stereo not drawn),1,-1
C=CCNC(=O)C1CCC(c2ccccc2)N(C(=O)C2CC2)C1 (stereo not drawn),-1,-1
CCNC(=O)CC1=CSC2=NC(C)=C(C(=O)N(C)C)C(c3ccc(Cl)cc3)N12 (stereo not drawn),2,-2
Cc1c2cc(O)c(=O)cc-2oc2cc(O)c(O)cc12,100*,/
Cc1ccc(-c2cncc(C(=O)NCc3ccc(C)o3)c2)cc1,2,-13
OCCSc1nnc(COc2ccc(Br)cc2)n1-c1ccccc1,57*,-20
SMILES,mHTT CaM bind,Pf apPOL inh
Cc1cc(C(c2ccccc2)c2cc(C)c(N)c(C)c2)cc(C)c1N,80*,-4
Cc1ccc(NC(NC(=O)c2ccco2)C(=O)c2ccccc2)cc1C (stereo not drawn),22,-2
COc1ccccc1-n1cnc2cc(N=Cc3ccc(N(C)C)cc3)ccc21,11,-12
N#COc1ccc(Oc2ccc(OC#N)cc2)cc1,97*,-29
CC(C)(C)CC(=O)Nc1ccc(Br)cc1F,-19,-7
O=C(O)c1ccc([N+](=O)[O-])c2c1NC(C1CC=CCC1)C1CC=CC21 (stereo not drawn),41,2
CCOc1cc(C(Nc2ccccn2)c2ccc3cccnc3c2O)ccc1OC (stereo not drawn),100*,-6
Cc1ccc(N=Cc2cc(C)c(C)cc2O)c(O)c1,53*,8
COc1ccccc1CCC(=O)N1CC2CC1CC2NC(=O)c1ccccc1 (stereo not drawn),5,-5
CCC1=NN(C(=O)c2cccc(Cl)c2)C(O)(c2ccc(Br)cc2)C1 (stereo not drawn),89*,4
O=C(N=Nc1c(O)[nH]c2ccc(Br)cc12)c1ccco1,/,80*
NC(=O)Cn1c(-c2ccc(F)cc2)nc2c(c1=O)CCN(Cc1ccccc1)C2,28,3
O=C(Nc1cccc(-c2ccc(N3CCOCC3)nn2)c1)c1ccc2nsnc2c1,-6,2
CCCCN(CC)S(=O)(=O)c1ccc(C(=O)Nc2nnc(CC)o2)cc1,24,-2
COc1cc(CNc2ccc(C)c(C)c2)cc(OC)c1,69*,0
CC(C)(C)C1=CC(=NS(=O)(=O)c2ccc(F)cc2)C=C(C(C)(C)C)C1=O,1,-6
Cc1ccc(NC2=CC(=NS(=O)(=O)c3ccc(F)cc3)c3ccccc3C2=O)cc1,88*,-4
COc1ccc(C(CC(=O)N2CCCCC2)c2c(OC)cc(OC)c3ccc(=O)oc23)cc1 (stereo not drawn),34,-4
